Compound activity from PubChem BioAssay.
Rows were chosen to be rich in hits. Some 6.3% of all compounds tested hit in one or more screens of this group.
A340 absorber: compound light absorbance at 340 nm, profiling panel, artefact control, biochemical, MLSMR library, data from PS, PMK, MK assays | compound absorbance at 340 nm, fold over control | fold change at 10 µM | 65,000 tested, under 10 active;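 active = at 10 µM dose, initial 340 nm absorbance at least 2 fold that of control wells; inactive = change under 2 fold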;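 note: initial absorbance extrapolated from kinetic A340 decline of NADH oxidation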
Spn DPM-DC inh: S. pneumoniae DPM-DC inhibitors, primary screen, biochemical, PK/LDH-coupled NADH fluorescence; AID 556, 2006; diphosphomevalonate decarboxylase (Streptococcus pneumoniae D39); purified DPM-DC; calls only at 10 µM; 0.49% of 65,000 active;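 active = the 320 compounds with the highest percent inhibition in the single-dose primary screen, excluding strongly autofluorescent ones, cut at about 32% in these data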;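 note: kinetic rate of NADH fluorescence loss reporting ADP formed by the decarboxylase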
Autofluor 339: intrinsic fluorescence of library compounds, ex339/em460 – biochemical, MLSMR library, data from DPM-DC assay, artefact control, profiling panel; fluorescence fold increase at 10 µM; 5.5% of 65,000 active; compound autofluorescence, ex339/em460 nm, NADH buffer; stronger effect = higher value; 1 = no-compound wells, NADH background; AID 709, 2007;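 active = at 10 µM, mean starting fluorescence two-fold or more over control wells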;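 note: signal is the first read of a kinetic run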
NADH enzymes: inhibitors of PK/LDH coupling enzymes, profiling panel, artefact control, biochemical, MLSMR library | coupled PK/LDH NADH assays, four targets | IC50, µM (doses to about 10 µM) | 0.02% of 65,000 active;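 active = single-dose screening hits from any of four coupled enzyme assays that gave an IC50 when retested across doses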;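 note: the DPM-DC format reads NADH fluorescence rather than 340 nm absorbance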
Spn PMK inh: S. pneumoniae PMK inhibitors, primary screen, biochemical, mevalonate pathway, pilot trial included | phosphomevalonate kinase (Streptococcus pneumoniae D39) | purified PMK, PK/LDH-coupled NADH absorbance 340 nm | inhibition, % at 10 µM | 0.49% of 65,000 active | AID 539, 2006;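 active = top-ranked compounds by inhibition in the single 10 µM screen, taking a fixed number of the strongest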
MK inhibit: S. pneumoniae MK inhibitors, primary screen, biochemical, PK/LDH-coupled NADH absorbance; mevalonate kinase [Streptococcus pneumoniae D39]; purified MK, PK/LDH-coupled NADH absorbance 340 nm; inhibition, % at 10 µM; 0.48% of 65,000 active; AID 555, 2006;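 active = ranked among the strongest by inhibition in the single 10 µM screen, a fixed top-ranked set picked for dose follow-up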
A number is an active result.

Results for O=C(Nc1ccc(F)cc1F)NC1CC(=O)N(Cc2ccccc2)C1 (configuration not stated) ?
A340 absorber: inactive; Spn DPM-DC inh: inactive; Autofluor 339: inactive; NADH enzymes: inactive; Spn PMK inh: inactive; MK inhibit: inactive

What do the screens show for `CCOC(=O)Nc1ccc2c(CN3C(=O)NC4(CCCC4)C3=O)cc(=O)oc2c1`?
A340 absorber: inactive; Autofluor 339: 3.3; NADH enzymes: inactive; Spn PMK inh: inactive; MK inhibit: inactive

What do the screens show for `CCCCn1c2nc3ccccc3nc2c2c(=O)n(CC(C)C)cnc21`?
A340 absorber: inactive; Autofluor 339: inactive; NADH enzymes: inactive; Spn PMK inh: inactive; MK inhibit: inactive

What do the screens show for `COc1ccc2cc(CN(CCCN3CCOCC3)Cc3nnnn3C3CCCCC3)c(=O)[nH]c2c1`?
A340 absorber: inactive; Spn DPM-DC inh: inactive; Autofluor 339: inactive; NADH enzymes: inactive; Spn PMK inh: inactive; MK inhibit: inactive

How did COc1ccc2cc3cc(C(=O)NCCc4ccc(OC)c(OC)c4)oc3nc2c1 do in these assays?
A340 absorber: inactive; Autofluor 339: 4.61; NADH enzymes: inactive; Spn PMK inh: inactive; MK inhibit: inactive

What do the screens show for `O=C(CN1C2=NCCN2c2ccccc21)C12CC3CC(CC(C3)C1)C2`?
A340 absorber: inactive; Spn DPM-DC inh: inactive; Autofluor 339: inactive; NADH enzymes: inactive; Spn PMK inh: inactive; MK inhibit: inactive

What do the screens show for `CCOc1ccc2[nH]c(=O)c(CN(Cc3cccs3)Cc3nnnn3C(C)(C)C)cc2c1`?
A340 absorber: inactive; Spn DPM-DC inh: inactive; Autofluor 339: 2.4; NADH enzymes: inactive; Spn PMK inh: inactive; MK inhibit: inactive

What do the screens show for `Cc1cc(C)n2ncc(C(=O)NCc3cccnc3)c2n1`?
A340 absorber: inactive; Spn DPM-DC inh: inactive; Autofluor 339: 3.65; NADH enzymes: inactive; Spn PMK inh: inactive; MK inhibit: inactive

What do the screens show for `O=C(CCn1c(=S)[nH]c2cc3c(cc2c1=O)OCO3)N1CCN(C2CCCCC2)CC1`?
A340 absorber: inactive; Spn DPM-DC inh: inactive; Autofluor 339: inactive; NADH enzymes: inactive; Spn PMK inh: inactive; MK inhibit: inactive

What do the screens show for `CCOC(=O)C1=C(C)NC2=C(C(=O)CCC2)C1c1cccnc1` (configuration not stated)?
A340 absorber: inactive; Autofluor 339: 2.08; NADH enzymes: inactive; Spn PMK inh: inactive; MK inhibit: inactive

Results for CCCCN(CC)CCCNC(=O)c1cc2cc3ccc(OC)cc3nc2o1 ?
A340 absorber: inactive; Autofluor 339: 5.09; NADH enzymes: inactive; Spn PMK inh: inactive; MK inhibit: inactive

How did CCOc1ccccc1Oc1c(C)oc2c(CN3CCN(CCO)CC3)c(O)ccc2c1=O do in these assays?
A340 absorber: inactive; Autofluor 339: 3.9; NADH enzymes: inactive; Spn PMK inh: inactive; MK inhibit: inactive

What do the screens show for `Cc1ccc(-c2csc3n[nH]c(=S)n23)cc1`?
A340 absorber: inactive; Spn DPM-DC inh: inactive; Autofluor 339: inactive; NADH enzymes: inactive; Spn PMK inh: inactive; MK inhibit: 88

What do the screens show for `CCOC(=O)C1=C(C)Nc2nc(SC)nn2C1c1ccc(C(=O)OC)cc1` (configuration not stated)?
A340 absorber: inactive; Spn DPM-DC inh: inactive; Autofluor 339: inactive; NADH enzymes: inactive; Spn PMK inh: inactive; MK inhibit: inactive

What do the screens show for `Cc1ccc2cc3cc(C(=O)NCCCN4CCCCCC4)oc3nc2c1`?
A340 absorber: inactive; Autofluor 339: 5.1; NADH enzymes: inactive; Spn PMK inh: inactive; MK inhibit: inactive

How did C=CCOc1ccccc1C1C2=C(CC(C)(C)CC2=O)Nc2c1c(=O)n(C)c(=O)n2C (configuration not stated) do in these assays?
A340 absorber: inactive; Autofluor 339: 3.6; NADH enzymes: inactive; Spn PMK inh: inactive; MK inhibit: inactive

How did COc1ccc(-c2c(C(F)(F)F)oc3c(CN4CCN(C)CC4)c(O)ccc3c2=O)cc1 do in these assays?
A340 absorber: inactive; Spn DPM-DC inh: inactive; Autofluor 339: inactive; NADH enzymes: inactive; Spn PMK inh: inactive; MK inhibit: inactive

How did CCN(CC)c1ccc2c(C)c(CN3CCOCC3)c(=O)oc2c1 do in these assays?
A340 absorber: inactive; Autofluor 339: 4.3; NADH enzymes: inactive; Spn PMK inh: inactive; MK inhibit: inactive

How did CCCCc1ccc(NC(=O)COCC)cc1 do in these assays?
A340 absorber: inactive; Spn DPM-DC inh: inactive; Autofluor 339: inactive; NADH enzymes: inactive; Spn PMK inh: inactive; MK inhibit: inactive

Results for CCOC(=O)C1CCN(C(=O)Nc2ccc3oc(C)nc3c2)CC1 ?
A340 absorber: inactive; Spn DPM-DC inh: inactive; Autofluor 339: inactive; NADH enzymes: inactive; Spn PMK inh: inactive; MK inhibit: inactive

How did CCCCN(CC)CCNC(=O)c1cc2c(=O)n(C)c3ccccc3c2n1C do in these assays?
A340 absorber: inactive; Autofluor 339: 2.06; NADH enzymes: inactive; Spn PMK inh: inactive; MK inhibit: inactive

Results for CCOC(=O)c1ccc(Oc2c(C)oc3c(CN4CCN(C)CC4)c(O)ccc3c2=O)cc1 ?
A340 absorber: inactive; Autofluor 339: 3.9; NADH enzymes: inactive; Spn PMK inh: inactive; MK inhibit: inactive

Results for C=CCn1c(SCc2nc(N)nc(N3CCCCC3)n2)nnc1-c1ccco1 ?
A340 absorber: inactive; Spn DPM-DC inh: inactive; Autofluor 339: inactive; NADH enzymes: inactive; Spn PMK inh: inactive; MK inhibit: inactive

What do the screens show for `CNc1oc(-c2cccs2)nc1C#N`?
A340 absorber: inactive; Autofluor 339: 2.4; NADH enzymes: inactive; Spn PMK inh: inactive; MK inhibit: inactive

How did CCNc1nc(C)cc(COC)c1C#N do in these assays?
A340 absorber: inactive; Autofluor 339: 2.2; NADH enzymes: inactive; Spn PMK inh: inactive; MK inhibit: inactive

Results for CCOc1ccc(C2c3c(oc4ccccc4c3=O)C(=O)N2c2ccccn2)cc1OC (configuration not stated) ?
A340 absorber: inactive; Spn DPM-DC inh: inactive; Autofluor 339: inactive; NADH enzymes: inactive; Spn PMK inh: inactive; MK inhibit: inactive

What do the screens show for `COc1cc(C(=O)Nc2ccc(OCC(=O)O)cc2)cc(OC)c1OC`?
A340 absorber: inactive; Spn DPM-DC inh: inactive; Autofluor 339: inactive; NADH enzymes: inactive; Spn PMK inh: inactive; MK inhibit: inactive

What do the screens show for `NC(=O)c1nc(C2CCCCC2)nc2c1[nH]c(=O)n2-c1ccc(F)cc1`?
A340 absorber: inactive; Autofluor 339: 2.1; NADH enzymes: inactive; Spn PMK inh: inactive; MK inhibit: inactive
